Test results as given in PubChem BioAssay (NCI).
The panel holds about 79,000 compounds, 15% with a hit somewhere; the sample as a whole holds those more often. Activity calls are given as the source filed them. Rule as the data show it: active = growth inhibition above about 70%; inactive = the rest.

Test: NCI Yeast Anticancer Drug Screen. Data for the sgs1 mgt1 strain (AID 161);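 also: 0% = growth of cultures given vehicle only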
Settings: S. cerevisiae sgs1 mgt1 strain, at 5.0 µM (retest, dose inferred, filed as 0.5), hits give high values
How it was run: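 Genetically altered yeast, compound exposure, growth inhibition relative to vehicle.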

| SMILES | growth inhibition |
| --- | --- |
| CCOP(=O)(OCC)C(Cc1ccccc1)N=C(c1ccccc1)c1ccccc1 (centres undefined) | -14% (inactive) |
| CCc1ncnc2cc(OCC3CO3)c(OC)cc12 (centres undefined) | 79% (active) |
| CCOC(=O)[C@H]1Nc2ccccc2C2c3ccccc3CC21 (some centres undefined) | 25% (inactive) |
| O=CNc1ccc2c(c1)C(=O)c1ccccc1-2 | 5% (inactive) |
| CCOc1ccc2c(c1)c(CC(=O)O)cn2C | -38% (inactive) |
| OC1CSCCCSCCSCCCSC1 | -1% (inactive) |
| N#Cc1c(N)[nH]c2ccc(Sc3ccccc3)cc12 | -3% (inactive) |
| Cc1ccc(-c2ccc(Nc3c4ccccc4nc4ccccc34)cc2)cn1 | 8% (inactive) |
| c1ccc2c(c1)NC(NC1Nc3ccccc3N1)N2 | -4% (inactive) |
| OC(COc1cccc2ccccc12)CN1CCOCC1 (centres undefined) | 43% (inactive) |
| CCC/C(Cl)=N\OC(=O)Nc1ccc(Br)cc1 | 9% (inactive) |
| COc1ccc(/C=C2\SC(=S)N(/C=C/c3nc4ccccc4[nH]c3=O)C2=O)cc1OC | -7% (inactive) |
| O=C(NNc1ccnc2cc(Cl)ccc12)/C(=C\c1ccccc1Cl)NC(=O)c1ccccc1 | -8% (inactive) |
| CSC1=NNC(SC)=NN1 | -1% (inactive) |
| Cc1c(C2=C(Br)C(=O)N(C)C2=O)c(=O)n(C)c(=O)n1C | 0% (inactive) |
| NCCNc1ccc(NCCN)c2c1C(=O)c1c(O)ccc(O)c1C2=O | 17% (inactive) |
| Cn1c(=O)c(-c2ccccc2)c(N=[N+]=[N-])c2ccccc21 | 61% (inactive) |
| CCCCCCCCCCCCCCCCCCOCC(O)COP(=O)(O)OCC1OC(n2cc(F)c(=O)[nH]c2=O)CC1O (centres undefined) | -34% (inactive) |
| CCS(=O)(=O)c1ccc(/C=C/C=N/NC(=S)NCC(C)C)cc1 | 6% (inactive) |
| CCC(=O)Oc1c(Cl)cc(Cl)c2ccccc12 | -9% (inactive) |

| SMILES | growth inhibition |
| --- | --- |
| COc1cc2c3c(cccc3c1)C(=O)N(CCN(C)C)C2=O | 13% (inactive) |
| CN(C)c1ccc(C(C#N)=C(C#N)C#N)cc1 | -47% (inactive) |
| O=C(CCCN1CCC2(CC1)CC(=O)N(N1CCCCCC1)C2=O)c1ccc(F)cc1 | 45% (inactive) |
| O=C1C2C(C(=O)N1c1ccc(OCc3ccccc3)cc1)C1c3ccccc3C2C2CCCCN21 (centres undefined) | 1% (inactive) |
| CCN(CC)CCC(=O)c1ccc(Oc2ccc(F)cc2)cc1 | 62% (inactive) |
| O=Nc1c(NO)ccc2nn(-c3ccccc3)nc12 | 14% (inactive) |
| CC(=O)SCCC[Si](C)(C)CCCSC(C)=O | 1% (inactive) |
| O=C(O)C1CCCCC1c1c2ccc(=O)c(O)c-2oc2c(O)c(O)ccc12 (centres undefined) | 7% (inactive) |
| Cc1ccc(NN(NC(=O)OC(C)C)C(=O)OC(C)C)cc1 | 15% (inactive) |
| O=C1c2ccccc2C(=O)c2cc(CBr)ccc21 | 54% (inactive) |
| Cc1c(C(Cc2ccccc2N(C)C(=O)/C=C\C(=O)O)c2c[nH]c3ccccc23)c2ccccc2n1C (centres undefined) | -16% (inactive) |
| CC(C)/C(Cl)=N\OC(=O)Nc1ccc(F)cc1 | 26% (inactive) |
| O=C1OC(=O)C2CCCC3CCCC1C32 (centres undefined) | -21% (inactive) |
| CCOC(=O)C(NC(=O)c1ccccc1)(N1CCN(c2cc3c(cc2F)c(=O)c(C(=O)O)cn3C2CC2)CC1)C(F)(F)F (centres undefined) | -6% (inactive) |
| COc1ccc(NC(=S)N/N=C(\c2ccccc2)c2ccccn2)cc1 | -34% (inactive) |
| C=CCC1=C(C)C(OC(=O)/C=C/c2ccccc2)CC1=O (centres undefined) | 23% (inactive) |
| NNc1c(F)c(F)cc(F)c1F | 0% (inactive) |
| COP(=O)(OC)/C(=C\C1=CN(C(c2ccccc2)(c2ccccc2)c2ccccc2)CN1)NC=O | -9% (inactive) |
| COC(=O)c1cc(-c2ccc(C)cc2)[nH]c(=O)c1C#N | -4% (inactive) |
